Screens from PubChem BioAssay.
HCV inhibitor: blocks hepatitis C virus; Huh7.5.1 HCVcc-Cre infection, luciferase reporter, 44 h; Potency, µM (titrated, usually from 41.8 µM), inactives show at the top dose activity change, negative = inhibition, hits mostly inhibitors; 340,000 compounds, 3.4% hits; also: potency is read from the fitted curve at half-maximal effect
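Compounds are dispensed onto cells plated 4 h earlier at 1,000 per well, with HCVcc-Cre virus (about 0.5 moi) added next. Following 44 h of culture, luminescent signal is measured for 15 sec after 15 min with substrate at room temperature.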
HCMV antiviral: human cytomegalovirus inhibition; activity change, negative = inhibition, % at 57.5 µM; HFF cells, HCMV-luciferase reporter, 72 h; hits give low values; 410,000 compounds, 4.5% hits; in the data active = activity change below about -60%; inconclusive = no clear call, values can overlap the other calls; inactive = above about -39%
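Inhibition of viral replication was scored as loss of reporter luminescence in HFFs infected with HCMV-luciferase (MOI 1 PFU/cell) for 72 h; compounds tested at 2 doses, normalized to buffer and Salinomycin controls.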
FMDV antiviral: antivirals against foot and mouth disease virus; FMDV antiviral cell-based qHTS; Potency, µM (doses to about 57.9 µM), for the others: at the highest dose activity change, negative = inhibition, most hits filed as inhibitors; 410,000 compounds, 1.2% hits; calls by dose curve; tested in HEK293T cells; also: read-out not given here; potency is read from the fitted curve at half-maximal effect; nearly all actives have a fitted effect of over 45% in size
AmpC detergent: inhibitors of E. coli AmpC beta-lactamase with detergent | P00811 | AmpC hydrolysis of nitrocefin, absorbance 480 nm, 0.01% Triton | Potency, µM (highest dose often 114 µM), for inactives: at the highest dose activity change, negative = inhibition, actives largely listed as inhibitors | 370,000 compounds, 0.041% hits | AID 485294;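 also: potency is read from the fitted curve at half-maximal effect; 0% = no-compound wells and -100% = no-enzyme wells; nearly all actives have a fitted effect of over 25% in size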
Target sequence (P00811 whole entry, looked up): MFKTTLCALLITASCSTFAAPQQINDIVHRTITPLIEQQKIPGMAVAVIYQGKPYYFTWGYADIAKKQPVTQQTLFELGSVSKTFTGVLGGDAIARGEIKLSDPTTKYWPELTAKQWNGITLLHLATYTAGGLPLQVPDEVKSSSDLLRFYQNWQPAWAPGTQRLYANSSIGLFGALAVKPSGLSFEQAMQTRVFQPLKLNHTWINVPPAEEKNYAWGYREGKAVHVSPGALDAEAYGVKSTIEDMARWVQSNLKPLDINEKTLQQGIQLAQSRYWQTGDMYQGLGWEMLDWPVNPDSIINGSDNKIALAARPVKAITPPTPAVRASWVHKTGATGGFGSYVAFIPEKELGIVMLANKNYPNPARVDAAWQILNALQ
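AmpC (5.3 nM in the dispensed reagent) in 20 mM phosphate pH 7.0 with 0.01% (detergent screen) or 0.0001% Triton X-100 was preincubated with compounds for 15 min at room temperature. Nitrocefin was then added from an 800 uM solution, and hydrolysis was followed at 480 nm.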
AmpC no deterg: inhibitors of E. coli AmpC beta-lactamase without detergent. P00811. AmpC nitrocefin hydrolysis, absorbance 480 nm, 0.0001% Triton. Potency, µM (series often up to 57.1 µM), for the others: at the highest dose activity change, negative = inhibition, hits mostly inhibitors. 330,000 compounds, 0.52% hits. AID 485341;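 also: potency is read from the fitted curve at half-maximal effect; plate controls were no compound for no effect and no enzyme for full effect; nearly all actives have a fitted effect of over 20% in size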
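AmpC (5.3 nM in the dispensed reagent) in 20 mM phosphate pH 7.0 with 0.01% (detergent screen) or 0.0001% Triton X-100 was preincubated with compounds for 15 min at room temperature. Nitrocefin was then added from an 800 uM solution, and hydrolysis was followed at 480 nm.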
The depositor's hits bear a star; u = inconclusive; x = not tested or not shown; [ ] = dose if it differs, or a comment. Rows were chosen to be rich in hits. Some 7.3% of all compounds tested hit in one or more screens of this group. Unless noted, calls follow the shape of the dose curve; as a rule, active = well fitted curve in the direction sought with a large enough effect; inconclusive = small, poorly fitted or top-dose-only effect, or another doubt; inactive = no such curve, though single readings can be large; an effect the other way counts as inactive or inconclusive. Unless noted, % is scaled to controls: 0 for no effect and ±100 for the full control effect.

SMILES | HCV inhibitor | HCMV antiviral | FMDV antiviral | AmpC detergent | AmpC no deterg
Cc1ccc2[nH]c(CSc3nnc(NC(=O)c4ccccc4C)s3)cc(=O)c2c1 | x | -74* | u | 20% | x
CCOc1ccc(S(=O)(=O)N2CCC(C(=O)NCC3CCCO3)CC2)cc1 (stereo not drawn) | 0% | -5 | -14% | -2% | 13%
C=CCN(c1ccccc1)S(=O)(=O)c1cccc(C(=O)Nc2cccc(C)n2)c1 | 14µM* | -25 | u | 0% | -14%
CCOc1ccc(Cc2nnc(SCC(=O)Nc3ccccc3)n(N)c2=O)cc1 | u | -18 | 4% | -18% | -17%
O=c1c2ccccc2nc2c3ccccc3c(NCc3ccco3)nn12 | u | 9 | -9% | 0% | -25%
Cc1cc(C)c2nc(NCc3ccccc3O)sc2c1 | u | -65* | 41% | 3% | -46%
O=C(O)c1cc(=O)c2cccc(O)c2[nH]1 | x | x | -12% | x | x
CCc1c(-c2ccc(Cl)cc2)ncn1CCc1ccccc1OC | x | -23 | x | x | x
CCc1cc(C(=O)OC)c(NC(=O)CN2CCN(C(=O)c3ccco3)CC2)s1 | x | 20 | u | -7% | 18%
COC(=O)[C@@H]1[C@@H](C)N(Cc2ccccc2)C(=O)N[C@H]1c1cccc(C(F)(F)F)c1 | 2.8µM* | -20 | 0% | 3% | 23%
O=C(O)c1ccc(OCCOc2ccccc2)cc1 | 13% | -17 | 9% | -2% | 5%
COc1ccc2c(c1OC)C(=O)OC2C/C(=N\NC(N)=O)c1ccccc1 (stereo not drawn) | 16% | -70* | 44% | 13% | -23%
Cc1ccccc1/C=C/C(=O)N1CCOCC1 | 5% | 22 | 9% | -2% | -22%
O=C(CCc1ccccn1)N1CCCC(N2CCN(c3ccc(F)cc3)CC2)C1 (stereo not drawn) | 0% | 66 | u | 2% | 33%
COc1cccc2cc(C(=O)NCc3ccco3)c(=Nc3ccc(C(=O)O)cc3)oc12 | 13% | -78* | x | -3% | -27%
CC1Oc2ccccc2N(CC(=O)NCCc2ccccc2)C1=O (stereo not drawn) | -11% | -11 | -7% | 40µM* | -2%
Cc1cc(OCCCCCN2CCCC2)ccc1Cl | 10µM* | -15 | -13% | -9% | 0%[2.29 µM]
CN(C)S(=O)(=O)c1cccc(NC(=O)c2ccc(OC(F)(F)F)cc2)c1 | u | -95* | u | u | -31%
O=C(c1ccc(Br)s1)N1CCN(c2ccccn2)CC1 | 6% | -2 | -1% | 0% | 2%
COc1cc(=O)n2c(c1C(=O)N(C)Cc1nonc1C)CCN(Cc1ccccc1F)CC2 | x | x | -7% | x | x
CCCCn1c(N)c(N(CC)C(=O)c2ccccc2F)c(=O)[nH]c1=O | 14% | 11 | 15% | 1% | -27%
CN(C(=O)c1ccncc1)C1CCCCC1 | 5% | 11 | -10% | -6% | -1%
Cn1cccc1/C=C1\SC(=Nc2ccc(O)cc2)NC1=O | u | -77* | 36% | 2% | -33%
CC(C)c1nn2c(=O)cc(COC(=O)COc3ccccc3F)nc2s1 | x | 10 | -10% | 18% | x
Cc1ccnc(NC(=O)c2ccc(C(=O)c3ccccc3)cc2)c1 | 5% | 5 | -39% | -1% | -11%
SMILES | HCV inhibitor | HCMV antiviral | FMDV antiviral | AmpC detergent | AmpC no deterg
O=C(O)COCC(=O)N1CCCN(c2nccc(C(F)(F)F)n2)CC1 | 14% | x | -16% | -2% | -12%
COc1ccc(-n2ccnc2SCC(=O)Nc2ccc(F)cc2F)cc1 | x | -91* | -22% | 1% | x
COc1cccc(OCc2cc(C(=O)N(C)CCOc3ccc(C)cc3)no2)c1 | 11µM* | 15 | 0% | 6% | 30%
C=CCNC(=S)NN=C1CCCCCCC1 | 4% | -113* | 12% | 3% | -17%
c1cncc(-c2nc(N3CCCCCC3)c3ccccc3n2)c1 | u | -31 | u | -3% | 72%
Cc1ccc(N2C(=O)N3[C@H](c4ccc(Br)cc4)[C@@H]4C(=O)N(C(C)(C)C)C(=O)[C@@H]4[C@]3(C)C2=O)cc1 | u | -85* | -20% | u | 133%
Cc1c(N2C(=O)/C(=C\c3ccccc3O)SC2=S)c(=O)n(-c2ccccc2)n1C | 5% | -27 | u | 1% | -3%
COCCCNCCCOc1ccc(Cl)cc1C(C)(C)C | 7.1µM* | -27 | u | 2% | 38%
COc1ccc(C(=O)Nc2cccc(OCc3cc(=O)n4c5c(sc4n3)CCCC5)c2)cc1OC | x | 23 | -3% | -1% | x
CCCCS/C(=C(/C#N)C(N)=O)c1cc2c([nH]1)CCCC2 | -31% | -63* | -21% | 6% | 14%
COC(=O)c1c(NC(=O)CCCOc2ccc(C(C)(C)C)cc2)sc2c1C(C(=O)OC)CC2 (stereo not drawn) | x | -84* | 35µM* | 8% | x
O=C(OCC#CCSc1nnc(-c2cccc3ccccc23)o1)c1cc2ccccc2o1 | x | -11 | 13% | u | -14%
COc1ccc([N+](=O)[O-])cc1NC(=O)c1ccc(C)o1 | u | -103* | -13% | -12% | -7%
Cc1cc(C(=O)NCCc2ccc(S(N)(=O)=O)cc2)c(C)o1 | -1% | -12 | -20% | -2% | -20%
O=C(Nc1nccs1)C12CC3CC(C1)CC(C(=O)Nc1nccs1)(C3)C2 | u | 3 | 25µM* | -11% | -27%
O=c1onc(-c2ccccc2)n1-c1cc(Cl)cc(Cl)c1 | -8% | u | -16% | x | x
O=C(/C=C/c1cccc(F)c1)Nc1ccc(S(=O)(=O)Nc2ncccn2)cc1 | 2% | -27 | -1% | -3% | 11µM*
Cc1ccc(NC(=O)CC(=O)Nc2ccc(C)c(C)c2)cc1C | -12% | 22 | -2% | 4% | -35%
C[C@@H]1CCCCO[C@H](CN(C)C(=O)Nc2ccc3c(c2)OCO3)[C@@H](C)CN([C@H](C)CO)C(=O)c2cc(NS(=O)(=O)c3ccc(F)cc3)ccc2O1 | x | -35 | 0% | x | x
CCOc1cccc2sc(N(CCN(C)C)C(=O)/C=C/c3cccs3)nc12 | 32µM* | x | u | 0% | 168%
N/C(=N\OC(=O)CC1CCCCC1)c1ccccn1 | 6% | -60* | x | 0% | -15%
Cc1cc(OCCn2c(C3CC(=O)N(Cc4ccc(F)cc4)C3)nc3ccccc32)ccc1Cl (stereo not drawn) | x | -17 | u | 10% | x
Cc1cc2c(C)ccc(C)c2nc1SCC(=O)c1cccs1 | -5% | -18 | -22% | u | 0.18µM*
COc1cc2c(cc1NC(=O)COc1ccc(Cl)cc1)oc1ccccc12 | x | -3 | -27% | 28% | x
C=C(C)c1cccc(C(C)(C)NC(=O)Nc2nncs2)c1 | u | -19 | -3% | 1% | -29%
